MCF10A rerep: inducers of DNA re-replication in MCF 10A breast cells | actives 2.9% (n = 350,000) | Potency, µM (top dose mostly 46.1 µM), for the others: at the highest dose activity, positive = re-replication, usual class: activators | MCF 10A DNA re-replication, Hoechst nuclear intensity, 48 h; note: potency is the fitted concentration of half-maximal effect; % of control where 0% means no effect; nearly all actives have a fitted effect of over 50% in size
KB-V1 MDR tox: KB-V1 MDR subline cytotoxicity | KB-V1 MDR cells viability, CellTiter-Glo, 72 h | Potency, µM (top dose mostly 46.1 µM), actives largely listed as cytotoxic | actives 3.4% (n = 400,000) | AID 1347076; note: potency is the fitted concentration of half-maximal effect; % is set by controls: 0 for no effect and ±100 for the full control effect; nearly all actives have a fitted effect of over 60% in size
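Cytotoxicity toward P-gp-expressing KB-V1 cells was determined as loss of CellTiter-Glo luminescence after 72 h at 37 degrees C. Compounds were tested in quantitative HTS format across a concentration range, with curves fitted to normalized data.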
KB-3-1 cytotox: kills parental KB-3-1 adenocarcinoma cells; KB-3-1 viability, CellTiter-Glo ATP luminescence, 72 h; Potency, µM (highest dose often 46.1 µM), actives largely listed as cytotoxic; actives 1.4% (n = 400,000); AID 1347075; note: potency is the fitted concentration of half-maximal effect; % is set by controls: 0 for no effect and ±100 for the full control effect; nearly all actives have a fitted effect of over 60% in size
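Parental KB-3-1 adenocarcinoma cells in phenol-red-free DMEM with 10% FBS were pin-treated with compounds at several concentrations, incubated 72 h at 37 °C, and viability read by CellTiter-Glo luminescence; concentration-effect curves were fitted after normalization.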
IL-1B inflam inh: blocks inflammasome-driven IL-1 beta release; activity change, % at 57.5 µM; actives 4.7% (n = 360,000); THP-1 LPS/ATP IL-1B secretion, AlphaLISA, 16 h; active compounds read low; in the data active = activity change below about -50%; inconclusive = mostly about -30% to -49%; note: % is set by controls: 0 for no effect and ±100 for the full control effect
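Secreted IL-1B measured by AlphaLISA bead assay after 16 h compound exposure of THP-1 cells; compounds (final up to 57.5 uM) added 1 h before LPS (250 ng/mL) and ATP (1.25 mM) stimulation; lower signal means less secretion.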
SW480 rereplic: DNA re-replication induction in SW480 cells; Potency, µM (highest dose often 46.1 µM), for inactives: at the top dose re-replication activation, actives largely listed as activators; AID 624297; SW480 DNA re-replication, Hoechst DNA content imaging, 48 h; actives 1.8% (n = 340,000); note: potency is the fitted concentration of half-maximal effect; % of control where 0% means no effect; nearly all actives have a fitted effect of over 55% in size
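Quantitative HTS format with DMSO vehicle controls; 48 hr drug incubation at 37 C, then 40 min Hoechst staining and scanning imager measurement at 405 nm excitation.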
* hit, by the source's call; i = inactive; u = inconclusive; x = not tested or not shown; [ ] = remark or other dose. This is a sample that favours compounds with a hit; in the whole collection about 9.9% have one here. Unless noted, calls come from the whole dose curve; as a rule, active = well fitted curve in the direction sought with a large enough effect; inconclusive = small, poorly fitted or top-dose-only effect, or another doubt; inactive = no such curve, though single readings can be large; an effect the other way counts as inactive or inconclusive.

SMILES	MCF10A rerep	KB-V1 MDR tox	KB-3-1 cytotox	IL-1B inflam inh	SW480 rereplic
Cc1cc(N/N=C/c2c(O)ccc3ccccc23)nc(-c2ccccc2O)n1	3.3µM*	u	u	27	13µM*
CCCCNc1nnc(SCC(=O)c2c[nH]c3ccccc23)s1	14%	i	i	16	-6%
COc1cc(/C=C(/NC(=O)c2ccccc2)C(=O)Nc2ccccc2)c([N+](=O)[O-])cc1OC	0%	16µM*	i	-6	1%
O=C(COc1ccc(C(=S)N2CCOCC2)cc1Cl)Nc1ccccc1Cl	7%	u	i	0	6%
O=C(Cc1ccc(Br)cc1)Nc1ncc([N+](=O)[O-])s1	u	u	21µM*	-54*	6%
O=C(CN1C(=O)NC2(CCc3ccccc32)C1=O)NCc1cccc(C(F)(F)F)c1 (stereo unspecified)	5%	i	i	17	4%
C#CCN1C=C(C(=O)OCC)C(C)NS1(=O)=O (stereo unspecified)	-20%	i	i	46	1%
COc1ccc(C(=O)/C=C/c2ccc(O)cc2)cc1	16%	i	i	-57*	16%
Cc1cccc(NC(=O)CSc2nc3ccc(N4C(=O)c5ccccc5C4=O)cc3s2)c1C	9.2µM*	i	i	-4	u
COc1ccc(C2CC(=O)c3cnc(N4CCN(Cc5ccccc5)CC4)nc3C2)cc1 (stereo unspecified)	16%	i	i	-10	14%
CCn1c2ccccc2c2cc(CN3CCN(Cc4cc(OC)ccc4O)CC3)ccc21	u	i	i	-84*	u
CCC(=O)Nc1cccc(-c2nnc(-c3ccccc3)o2)c1	-4%	i	i	u	-4%
CCn1ncc(Br)c1C(=O)Nc1ccccc1OC	5%	12µM*	13µM*	-9	0%
Cc1ccccc1C(=O)Nc1ccccc1C(=O)NCc1ccccc1	u	21µM*	i	-12	-3%
Cc1c(C)c2cc3c(C)coc3cc2oc1=O	1%	i	i	-51*	-9%
COc1ccc([N+](=O)[O-])cc1NC(=O)Nc1ccc(OC)c(OC)c1	18%	u	i	-85*	-1%
O=C(CC[C@H]1O[C@@H](n2ccc(=O)[nH]c2=O)[C@H](O)[C@@H]1O)N[C@H](Cc1ccccc1)C(=O)NCC1CCCO1 (stereo partly specified)	x	i	i	0	x
CCC(C)NCCOc1ccc(C(C)(C)c2ccccc2)cc1 (stereo unspecified)	u	u	u	-66*	5%
O=C(Cn1cc(Cl)c([N+](=O)[O-])n1)NCCC1=CCCCC1	-4%	i	i	-14	-15%
CCN(CC)S(=O)(=O)c1ccc(N2CCOCC2)c(NC(=O)c2ccccc2)c1	1%	u	i	-2	-3%
COc1ccc(/C=C/C(=O)C2(O)CCCCC2)cc1OC	u	u	u	-91*	u
COC(=O)[C@H](C)NS(=O)(=O)C1CC1	x	i	i	x	x
Cc1ccc2cccc(NS(=O)(=O)c3ccccc3)c2n1	3.3µM*	u	u	37	u
CCOc1ccc(C(=O)Nc2ccc(Cc3ccncc3)cc2)cc1Br	u	i	u	-89*	16µM*
CCN(Cc1cc2cc(C)ccc2[nH]c1=O)C(=O)c1cccc(OC)c1	11%	9.2µM*	i	-9	6%
SMILES	MCF10A rerep	KB-V1 MDR tox	KB-3-1 cytotox	IL-1B inflam inh	SW480 rereplic
O=c1c2c3c(sc2n(Cc2ccc(F)cc2Cl)c(=O)n1-c1ccc(Cl)cc1)CCC3	x	i	i	x	x
CC(C)CSC1=NSC2=NC(=O)/C(=C\c3ccccc3)C(=N)N12	15µM*	i	i	12	25%
O=[N+]([O-])c1ccc(N2CCN(c3ccccc3O)CC2)cc1	-1%	i	i	-76*	-4%
O=C(Nc1ccc(Cl)c(Cl)c1)Nc1nnc(CSc2ccccc2)s1	u	15µM*	u	u	u
COc1cccc(C2CC(c3cccs3)=NN2C(=O)CSc2nc3ccccc3s2)c1OC (stereo unspecified)	u	12µM*	u	0	u
CCn1c2ccccc2c(=O)c2ccccc21	23µM*	i	i	-14	23µM*
N=c1oc2ccccc2cc1C(=O)Nc1ccccc1	5%	i	i	6	-3%
O=C(CSc1nnc(-c2c[nH]c3ccccc23)o1)N(Cc1ccccc1)c1ccc(F)cc1	12%	12µM*	i	-65*	-8%
CCCCSCCCNC(=O)CN1C(=O)COc2ccc(S(=O)(=O)N3CCCC3)cc21	x	i	i	x	x
Cc1cccc(OC(=O)c2cc(-c3ccc4c(c3)OCCO4)on2)c1	x	i	i	x	x
O=C(c1ccc(Br)s1)N1CCN(C/C=C/c2ccccc2)CC1	19%	15µM*	i	-8	-1%
O=C(c1ccccc1)c1ccc(C(=O)N2CCOCC2)cc1	0%	i	i	-4	1%[9.22 µM]
CC(C)(C)OC(=O)C[C@H]1C/C=C\C[C@H](CC(=O)NCCO)C(=O)N[C@@H](c2ccccc2)COC1=O	10%	i	i	20	-5%
COc1ccccc1NC(=O)Nc1nc(C(N)Cc2ccccc2)cs1 (stereo unspecified)	x	i	i	u	x
Cc1ccnc(NC(=O)c2ccccc2[N+](=O)[O-])c1	9%	u	i	0	-1%
O=C(CC1NCCc2ccccc21)Nc1ccccc1 (stereo unspecified)	-3%	i	i	-8	-4%
COc1cc(-c2nc3cccc(C)n3c2NCC2CCCO2)ccc1O (stereo unspecified)	11%	u	i	-21	-5%
CC1CCN(S(=O)(=O)c2ccc3c(c2)C(=NO)c2cc(S(=O)(=O)N4CCC(C)CC4)ccc2-3)CC1	0.52µM*	i	u	-89*	u
CC(=O)N1CCN(C(=O)c2[nH]c(C(F)(F)F)nc2-c2ccccc2)CC1	x	i	i	0	x
O=C(c1cc(Cl)c(=O)n(Cc2ccc(Cl)cc2)c1)N1CCOCC1	-1%	21µM*	i	-2	-5%
Cc1ccc(C2=C(O)C(=O)C(c3ccc(C)cc3)=C(O)C2=O)cc1	u	15µM*	u	25	17%
O=C1c2cc(S(=O)(=O)N3CCOCC3)ccc2-c2ccc(S(=O)(=O)N3CCOCC3)cc21	x	i	u	x	x
CC(CCc1ccccc1)NC(=O)C(Cc1ccccc1)NC(N)=O (stereo unspecified)	3%	i	i	-5	1%
COc1cccc(-c2oc3ccc(C)cc3c(=O)c2O)c1	x	i	i	x	x

Bioassay records (PubChem)
